Experimental data taken from PubChem BioAssay AID1063 (University of Pittsburgh Molecular Library Screening Center, 2008).
The campaign covered roughly 200,000 compounds. About 18,000 (9%) were called active. No stated cut-off is given here; in the data, active means inhibition above about 50%; inactive means the rest. This excerpt belongs to a sample that is enriched for actives.

Experiment: antileishmanial activity against promastigotes – primary screen (AID 1063);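 further: promastigotes grown with compound for 44 hours at 28 °C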
Conditions: Leishmania major promastigotes, resazurin fluorescence viability; at 10 µM; stronger effect = higher value
With `Cc1cccc2cc(CN(Cc3cccs3)C(c3nnnn3C3CCCC3)C(C)C)c(=O)[nH]c12` (centres undefined) the inhibition was 90.3% (active). In the case of `Cc1onc(-c2ccccc2Cl)c1C(=O)OCC(=O)c1ccccc1`, the inhibition is reported as 88% (active). For `O=C(N/N=C/c1sc(N2CCCCC2)nc1-c1cccs1)c1cccnc1`, the inhibition was 66.3% (active). With `CCOc1ccc(S(=O)(=O)N2CCCCCC2)c2ccccc12` the inhibition was 14% (inactive). In the case of `COc1ccc(/C=N/Nc2nc3ccccc3c(=O)[nH]2)cc1`, the inhibition is reported as 36.7% (inactive). For `O=C(c1cccc(S(=O)(=O)N2CCOCC2)c1)N1CCOCC1`, the inhibition was -2.4% (inactive). For `C/C(=N/NC(=O)CCc1ccccc1)c1ccco1`, the inhibition was 11.8% (inactive). With `Cc1cccc(N2CCC(NCc3c(C(=O)N4CCCCC4)nc4c(C)cccn34)CC2)c1` the inhibition was 17.5% (inactive). For `Clc1ccc(-c2ncc3ccccn23)c(Cl)c1`, the inhibition was 4.32% (inactive). With `CC(NC(=O)c1ccc(N2CCNCC2)c([N+](=O)[O-])c1)C12CC3CC(CC(C3)C1)C2` (centres undefined) the inhibition was 7.22% (inactive). With `O=C(C(Cc1ccccc1)n1cccc1)N1CCN(C2CCCCC2)CC1` (centres undefined) the inhibition was 83% (active). In the case of `O=[N+]([O-])c1cccc(S(=O)(=O)N2CCCCCC2)c1`, the inhibition is reported as 36.7% (inactive). For `CC(=C1C(=O)c2ccccc2C1=O)N1CCN(c2ccccn2)CC1`, the inhibition was -2.16% (inactive). With `COc1ccc(C2=NO[C@@H]3C(=O)N(Cc4ccccc4)C(=O)[C@H]23)cc1OC` the inhibition was -2.75% (inactive). In the case of `CS(=O)(=O)N1CCC(C(=O)N2CCN(c3ccccc3)CC2)CC1`, the inhibition is reported as -3.18% (inactive). For `O=C(NC(=S)Nc1ccc(S(=O)(=O)N2CCOCC2)cc1)c1ccccc1[N+](=O)[O-]`, the inhibition was 5.68% (inactive). In the case of `Cc1n[nH]c(=O)n1-c1ccc(C(C)C)cc1`, the inhibition is reported as -3.84% (inactive). With `CCn1cc(C(=O)Nc2cc(C)ccc2C)c(=O)c2ccc(C)nc21` the inhibition was 1.39% (inactive). In the case of `Cc1ccc(Nc2nc(-c3sc(NC(=O)c4ccccc4)nc3C)cs2)cc1`, the inhibition is reported as 15.7% (inactive). With `Cc1ccc(C(C)(C)C)c(OCCCCN2CCCC2)c1` the inhibition was 87.1% (active). With `Cc1[nH]c2ccccc2c1C(=O)COC(=O)c1c(-c2ccccc2)noc1C` the inhibition was 95.7% (active). For `CC(C)(O)C#Cc1ncc(C(F)(F)F)cc1Cl`, the inhibition was -3.82% (inactive). In the case of `COc1ccc(CN(C)C(=S)Nc2ccc(Cl)cc2Cl)cc1`, the inhibition is reported as 4.79% (inactive). For `CCN1CC(CN(C)Cc2nc(-c3ccc(Cl)cc3)no2)CC1=O` (centres undefined), the inhibition was -8.19% (inactive). For `CN(CC(=O)NCCc1ccccc1)S(=O)(=O)c1cnc[nH]1`, the inhibition was 57.7% (active). With `O=C(N/N=C/c1ccc([N+](=O)[O-])o1)c1cn(-c2ccccc2)nc1-c1ccc(F)cc1` the inhibition was 63.2% (active). In the case of `Cc1cc(C)nc(NS(=O)(=O)c2ccc(N/C=C\C(=O)c3cccs3)cc2)n1`, the inhibition is reported as 4.34% (inactive). In the case of `COc1cc(/C=N/N=C(\N)c2nonc2N)cc(OC)c1OC`, the inhibition is reported as 13.2% (inactive). With `CCc1ccc(C(=O)OCC(=O)NCC(F)(F)F)cc1` the inhibition was 4.83% (inactive). With `CN(C)C(=O)N1CCNCC1` the inhibition was -4.41% (inactive). For `OC(COc1ccccc1)Cn1cc(Br)cn1` (centres undefined), the inhibition was -7.06% (inactive). For `O=C(NC1CCCCC1)n1c(=O)oc2cc(S(=O)(=O)N3CCCCC3)ccc21`, the inhibition was 2.93% (inactive). For `CC(=O)NC1(c2ccc(F)cc2)CCN(C(=O)c2c(F)cccc2F)CC1`, the inhibition was -1.81% (inactive). With `CN(c1ccccc1)S(=O)(=O)c1ccc(Cl)c(C(=O)NCCc2c[nH]c3ccccc23)c1` the inhibition was 95.2% (active). With `NS(=O)(=O)c1ccc(NC(=O)COC(=O)c2ccc(Cl)nc2)cc1` the inhibition was -7.52% (inactive). In the case of `O=c1[nH]c(N2CCN(Cc3ccc4c(c3)OCO4)CC2)nc2c1CCCC2`, the inhibition is reported as 0.88% (inactive). For `CSCCC(NC(=O)c1ccc(=O)n(C)n1)c1nc2ccccc2[nH]1` (centres undefined), the inhibition was -5.06% (inactive). For `Cc1ccc2nc3n(c(=O)c2c1)CCC3`, the inhibition was -7.48% (inactive). In the case of `CC(O)c1cccc(NC(=O)Cc2cccc3ccccc23)c1` (centres undefined), the inhibition is reported as 4.7% (inactive). With `COc1ccc(CC(=O)NC(C)CCc2ccccc2)cc1` (centres undefined) the inhibition was -3.88% (inactive). For `CCOC(=O)N1CCN(Cc2nc(Cc3cccc(C(F)(F)F)c3)no2)CC1`, the inhibition was 4.8% (inactive). In the case of `COc1cc(OC)c(C(=O)Nc2ccc(N(C)C)cc2)cc1OC`, the inhibition is reported as 3.39% (inactive). In the case of `CCC(C)(C)n1nnnc1C(c1cccs1)N1CCN(Cc2ccccc2)CC1` (centres undefined), the inhibition is reported as 50.4% (active). In the case of `O=c1c([N+](=O)[O-])cccn1Cc1ccc(F)cc1Cl`, the inhibition is reported as 13.1% (inactive). For `Cc1ccc(NC(=O)Cn2c(=O)n(CCC(=O)NC3CCN(Cc4ccccc4)CC3)c(=O)c3ccccc32)cc1`, the inhibition was 0.09% (inactive). With `O=C(NNC(=S)Nc1ccccc1)c1cccc(S(=O)(=O)N2CCOCC2)c1` the inhibition was -4.58% (inactive). With `Cc1nnc(SCC(=O)NCCOc2ccc(Cl)cc2)n1-c1ccccc1` the inhibition was -1.38% (inactive). In the case of `N#CCSc1nc2ccccc2c(=O)n1-c1ccccc1`, the inhibition is reported as 4.35% (inactive). In the case of `COc1cc(C(=O)OCc2ccc([N+](=O)[O-])cc2)cc(OC)c1OC`, the inhibition is reported as -8.98% (inactive).
